Results reported in PubChem BioAssay (Tox21).
“And” between values parts separate entries of the source, which are not always exact repeats. Equal values may be shown once. Inconclusive results are not listed. A call without a number means that no potency is given here. Some compounds were tested as several samples or in several runs, with calls that do not always agree. The source made the active and inactive calls. The rule behind the calls is not given here.

experiment: qHTS assay to identify small molecule antagonists of the estrogen related receptor signaling pathway with the pleiotropic PPARgamma coactivator (PGC) from Tox21 10K library (AID 1224841); details: PGC/ERR reporter cell line, ONE-Glo luciferase, 18 h; series mostly up to 92.4 µM; note: actives are mostly falling curves and most rising ones were filed inactive; nearly all actives have a fitted effect of over 50% in size
From the text: U.S. Tox21 Program National Center for Advancing Translational Sciences [NCATS] NIH Chemical Genomics Center [NCGC] U.S. Environmental Protection Agency [EPA] National Institutes of Environmental Health Sciences [NIEHS] National Toxicology Program [NTP] U.S. Food and Drug Administration [FDA] Tox21 Assay Overview: Estrogen related receptors (ERRs), the first orphan nuclear receptors discovered, play an important role in the control of cellular energy metabolism. ERRs are required for high-energy production in response to the environmental challenges. The pleiotropic PPARgamma coactivator (PGC) is a major partner of ERR and a key regulator in energy homeostasis. Together they have been implicated in the etiology of metabolic disorders such as Type 2 diabetes and metabolic syndrome. ERR-alpha was also identified as an adverse marker for breast cancer progression; ERR-alpha-positive tumors have a poor prognosis. To screen and to identify environmental compounds that perturb the ERR and PGC/ERR signaling pathways could provide valuable information for potential therapeutic or preventive measures in the treatment of metabolic disease. For identifying PGC/ERR antagonists, PGC/ERR cell line (provided by NTP) has been used to screen Tox21 10K library.
Tox21 Assay Protocol Summary: The PGC/ERR cells were dispensed at 2,000 cells/5 ul/well in 1536-well white plates using a Multidrop dispenser. After the assay plates were incubated at a 37 C/5% CO2 incubator for 6 hours, 23 nL of compounds dissolved in DMSO, positive and negative controls or DMSO only was transferred to the assay plate by a pin tool. The plates were incubated at 37 C for 18 hours. 4 ul/well of One-Glo reagent was added into the assay plates using a Flying Reagent Dispenser. After 30-minute incubation at room temperature, the luminescence intensity in the plates was measured using a ViewLux plate reader.
Potency is the fitted concentration of half-maximal effect.

| SMILES | Potency |
| --- | --- |
| c1ccc2[nH]ccc2c1 | 2.69 µM (active) and inactive |
| CCCN(CCC)S(=O)(=O)c1ccc(C(=O)O)cc1 | inactive |
| OC(Cn1cncn1)(Cn1cncn1)c1ccc(F)cc1F | inactive |
| O=c1cc[nH]c(=S)[nH]1 | inactive |
| Nc1ccc(S(=O)(=O)Nc2nccs2)cc1 | inactive |
| NC(=O)c1cnccn1 | inactive |
| O=C1CN(/N=C/c2ccc([N+](=O)[O-])o2)C(=O)N1 | 19.3 µM (active) and 24.3 µM (active) and 16.8 µM (active) |
| CCCCOC(=O)CC(CC(=O)OCCCC)(OC(C)=O)C(=O)OCCCC | inactive and 24.6 µM (active) |
| CCCCC1C(=O)N(c2ccccc2)N(c2ccccc2)C1=O | inactive |
| CC1(C)[C@@H]2CC[C@@]1(C)C(=O)C2 | inactive |
| CC(O)CO (stereo not drawn) | inactive |
| O=C(C1CCCCC1)N1CC(=O)N2CCc3ccccc3C2C1 (stereo not drawn) | inactive |
| O=C(O)CCC(=O)O | inactive |
| CC(=O)OCC(COC(C)=O)OC(C)=O | inactive |
| Cc1cn([C@H]2C[C@H](N=[N+]=[N-])[C@@H](CO)O2)c(=O)[nH]c1=O | inactive |
| Cc1ccc(S(=O)(=O)NC(=O)NN2CCCCCC2)cc1 | inactive |
| Cc1cc(=O)n(-c2ccccc2)n1C | inactive |
| NS(=O)(=O)c1cc(C(=O)O)c(NCc2ccco2)cc1Cl | inactive |
| CCCCC(CC)COC(=O)/C=C/c1ccc(OC)cc1 (stereo not drawn) | inactive |
| Oc1ccc(/C=C/c2cc(O)cc(O)c2)cc1 | inactive |
| COc1ccc2[nH]cc(CCNC(C)=O)c2c1 | inactive |
| NNC(=O)c1ccncc1 | inactive |
| Nc1ccc(O)c(C(=O)O)c1 | inactive |
